High-throughput results from PubChem.
PD-1 reverse act: reversal of PD-1 mediated T-cell inhibition; activation, % (test concentration not listed); AID 2316; primary human CD4 T cells, PD-L1 beads, CellTiter-Glo 96 h; 29,000 tested, under 10 active; call rule not given here
YB-1 expression: YB-1 expression inhibition | delta delta Cp (YB-1 minus CDIP) (concentration not given with the values) | U2OS, qRT-PCR YB-1 vs CDIP delta delta Cp, 16 h; stronger effect = higher value; zero = DMSO, each unit about twofold | hit rate 0.37% among 30,000;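 active = delta delta Cp rounded down to an integer at or above 3, about 3 SD of DMSO wells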;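 note: higher means less YB-1 transcript or more CDIP transcript relative to DMSO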
U2OS ROS induce: cancer cell ROS induction; hit rate 2% among 46,000; U2OS ROS induction, H2DCF-DA fluorescence; ROS induction (% of piperlongumine), % at 10 µM; in the data active = ROS induction above about 79%, passing the limit was not always enough
Numbers stand for hits; - = inactive; . = not tested or not shown. Most compounds without a hit are left out; they make up all but 2.3% or so of the library.

SMILES	PD-1 reverse act	YB-1 expression	U2OS ROS induce
COc1ccc(C2C(C(=O)Nc3cc(OC)c(Cl)cc3OC)=C(C)Nc3ncnn32)c(OC)c1 (stereo not given)	-	.	136
Nc1ncnc(NCCCN2CCOCC2)c1[N+](=O)[O-]	-	.	-
COc1cccc(-n2c(=S)sc3c(=O)n(-c4ccccc4)c(SCC4OCCO4)nc32)c1	.	.	-
C[C@@H]1CN([C@H](C)CO)C(=O)c2cc(NC(=O)Cc3ccccc3)ccc2O[C@@H]1CN(C)S(=O)(=O)c1ccccc1	-	18	-
CCOC(=O)c1c(CNC(C)C)oc2ccc(OC)cc12	-	10	-
Fc1cccc(CSc2nc3ccccc3c3nc4ccccc4n23)c1	.	.	-
CSc1ccc(/C=N/N(C)S(=O)(=O)c2ccc(C)cc2)cc1	-	-	-
C[C@@H]1CN([C@@H](C)CO)C(=O)Cc2cc(NC(=O)c3ccncc3)ccc2O[C@@H]1CN(C)Cc1ccc(Oc2ccccc2)cc1	-	-	-
C[C@H]1CN([C@@H](C)CO)C(=O)c2cccc(NC(=O)c3nc4ccccc4s3)c2O[C@H]1CN(C)Cc1ccc(Oc2ccccc2)cc1	-	-	94.6
Cc1cc(=O)[nH]c(SCCCOc2ccccc2Cl)n1	-	.	-
O=C(CSc1nnc(-c2cccnc2)n1-c1cccc(C(F)(F)F)c1)c1ccc(F)cc1	-	.	-
C[C@H]1CN([C@@H](C)CO)C(=O)c2cc(NC(=O)Cc3cn(C)c4ccccc34)ccc2O[C@H]1CN(C)Cc1ccc(Oc2ccccc2)cc1	-	-	-
COC1=CC(=O)OC1C(O)C(O)C(OC(C)=O)c1ccccc1 (stereo not given)	-	-	-
C=CCN1C(=O)[C@]2(O[C@H](CCO)[C@@H]([Si](C)(C)c3ccc(OC)cc3)[C@@H]2C)c2cc(NC(C)=O)ccc21	.	-	-
CCOC(=O)c1c(NC(=O)c2nn(CC)cc2Br)c(C#N)nn1-c1ccccc1	-	.	125
CCc1cccc(OCC(=O)Nc2cc([N+](=O)[O-])ccc2O)c1	-	.	-
C=C(C)C(=O)O[C@H]1[C@H]2C(=C)C(=O)O[C@@H]2C[C@@H](C)[C@@H]2O[C@@H]2C(=O)[C@](C)(O)[C@@H]1OC(C)=O	-	-	82
CCOC(=O)c1oc2ccccc2c1NC(=O)CCN1CCCCC1	-	-	-
N#Cc1c(N2CCN(C(=S)NCc3ccccc3)CC2)nc(-c2ccccc2)c2c1CCCC2	.	.	139.9
C[C@@H]1CN([C@H](C)CO)C(=O)c2cccc(NC(=O)CCCCCC(=O)Nc3ccccc3N)c2O[C@H]1CN(C)Cc1ccc2c(c1)OCO2	-	-	106
C[C@H](CO)N1C[C@H](C)[C@H](CN(C)Cc2ccccc2)Oc2c(NC(=O)c3nc4ccccc4s3)cccc2C1=O	-	-	-
Cc1sc2ncn(CC(=O)Nc3ccc(Oc4ccccc4)cc3)c(=O)c2c1C	-	.	-
CCOC(=O)c1sc2sc(C(=O)OCC)c(-c3ccc(Cl)cc3)c2c1N	-	-	93.5
N/C(=N/c1nc2ccccc2o1)NC(=O)/C=C/c1ccccc1	.	.	-
CCOC(=O)c1cncc(C#CCOC(=O)c2ccc(Cl)cn2)c1	.	.	-
SMILES	PD-1 reverse act	YB-1 expression	U2OS ROS induce
Cc1cc(C)cc(CC(CC(=O)O)C(=O)NCc2ccccc2)c1 (stereo not given)	.	.	-
CC(C)Oc1ccc(C(=O)NC(CC(=O)O)c2ccccc2)cc1 (stereo not given)	.	.	-
CCN(CC)c1c(C#N)c(SCC(=O)c2cccs2)cc2c1CCCC2	-	-	92
CCOC(=O)CN(C1=NS(=O)(=O)c2ccccc21)c1ccccc1	.	.	-
CCOc1ccc(NC(=O)c2cc(-c3ccc(F)cc3)[nH]c2C)cc1	.	.	-
CCOC(=O)c1c(C(C)(C)C)oc2ccc(OCC(=O)OC)cc12	-	-	-
C=CCNC(=S)N1CCN(C(c2ccccc2)c2ccccc2)CC1	.	.	-
C[C@H](CO)N1C[C@H](C)[C@@H](CN(C)Cc2ccc(-c3ccccc3)cc2)Oc2ccc(NC(=O)Cc3cn(C)c4ccccc34)cc2C1=O	-	-	199
Cc1ccc(OCC(=O)Oc2cccc(NC3=NS(=O)(=O)c4ccccc43)c2)cc1	-	.	-
C=C1CC[C@@H](O)[C@]2(C)C[C@H]3OC(=O)C(=C)[C@H]3CC12 (stereo not given in full)	-	-	-
Cc1ccc(OCc2nn(C)c3ccccc23)cc1	.	.	-
Cc1ccc(Cl)cc1N1CCN(C(=O)CN2C(=O)COc3ccc(C(C)(C)C)cc32)CC1	.	.	-
CCCc1nc(NCc2ccccc2)c(C#N)c2c1CCCC2	.	.	-
CCOC(=O)c1sc(C)c2c(=O)n(Cc3ccccc3)c(C)nc12	.	.	-
COc1ccc(CN(C)C[C@@H]2OCCCC[C@@H](C)Oc3ccc(NC(=O)c4ccccc4)cc3C(=O)N([C@H](C)CO)C[C@@H]2C)cc1	-	-	147
COc1cc(C(=O)Nc2ccc(Oc3ncnc4sc(C)c(C)c34)cc2)cc(OC)c1OC	-	.	104.3
C[C@H]1CN([C@@H](C)CO)C(=O)c2cc(NC(=O)CCN3CCOCC3)ccc2O[C@H]1CN(C)S(=O)(=O)c1ccccc1	.	-	-
CCNS(=O)(=O)c1cc(-c2nnc(Nc3ccc(F)cc3)c3ccccc23)ccc1C	-	-	-
C[C@@H]1CN([C@@H](C)CO)C(=O)c2cc(NC(=O)Cc3cn(C)c4ccccc34)ccc2O[C@H]1CN(C)Cc1ccc(-c2ccccc2)cc1	-	-	-
C[C@@H]1CCCCO[C@H](CN(C)C(=O)Nc2ccccc2)[C@@H](C)CN([C@H](C)CO)C(=O)c2cc(NC(=O)CCC(F)(F)F)ccc2O1	-	-	-
COc1ccc(CN(C)C[C@H]2Oc3ccc(NS(=O)(=O)c4ccc(Cl)cc4)cc3C(=O)N([C@H](C)CO)C[C@@H]2C)cc1	.	-	147
Cc1ccc(S(=O)(=O)N2CCN(c3nc(NC4CCCC4)c4ccccc4n3)CC2)cc1	.	.	152
C[C@@H]1CCCCO[C@H](CN(C)C(=O)Nc2ccccc2)[C@@H](C)CN([C@H](C)CO)C(=O)c2cc(NC(=O)c3ccccc3)ccc2O1	-	4.4	-
Cn1c(SCC(=O)c2ccc(F)cc2)nnc1-c1ccc(NC(=O)c2ccccc2Br)cc1	-	.	-
COC(=O)c1cc(C2CC2)[nH]n1	.	.	-
SMILES	PD-1 reverse act	YB-1 expression	U2OS ROS induce
COC(/C=C/C(OC(C)=O)C(C)OC(C)=O)C(O)C1CC=CC(=O)O1 (stereo not given)	-	-	105.4
CCC(Sc1nncn1C)C(=O)Nc1ccc(OC(F)(F)F)cc1 (stereo not given)	.	.	-
CSc1ccc(N=CN2C(=O)c3ccccc3C2=O)cc1	-	-	-
C[C@H]1CN([C@@H](C)CO)C(=O)c2cc(NS(=O)(=O)c3ccccc3)ccc2O[C@H]1CN(C)Cc1ccc(C(F)(F)F)cc1	-	-	-
Cc1ccccc1-c1nc2cc(NC(=O)COc3ccc(Br)cc3)ccc2o1	-	.	-
CC(C)Cc1ccc(C(C)C(=O)O)cc1 (stereo not given)	.	-	-
C[C@H](CO)N1C[C@H](C)[C@H](CN(C)C(=O)Nc2ccc(F)cc2)Oc2ccc(NS(=O)(=O)c3ccc(Cl)cc3)cc2CC1=O	-	-	89
C=CCSc1c2c(c(C#N)c3nc4ccccc4n13)CCC2	-	-	103.0
